Bioassay records deposited in PubChem by The Scripps Research Institute Molecular Screening Center.
Sampled rows, rich in hits. Any-hit rate of the full collection: about 3%.
PP5 inh – PP5 (human) phosphatase inhibition. purified PP5c, OMFP substrate fluorescence. inhibition, % at 6.7 µM. 320,000 tested, 0.18% active;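 active = inhibition above the campaign's mean inhibition across all tested compounds plus 3 SD, cut at about 9.5% in these data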;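 also: 0% = DMSO only and 100% = 100 µM cantharidin control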
pPAFAH inh – inhibitors of human plasma PAF acetylhydrolase (pPAFAH) | Q13093 | recombinant pPAFAH, FP-rhodamine probe fluorescence polarization | inhibition, % at 3.39 µM | 330,000 tested, 1.5% active | AID 463082;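 active = inhibition above the mean inhibition across the screen plus 3 SD, cut at about 25% in these data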;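 also: inhibitors block binding of the rhodamine activity-based probe so polarization drops; 0% = enzyme with DMSO and 100% = wells lacking pPAFAH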
Fh CTSL1 inh – counter-screen for PFM18AAP inhibitors: inhibitors of F. hepatica cathepsin L1. 300,000 tested, 0.49% active. inhibition, % at 5.96 µM. recombinant F. hepatica cathepsin L1, Z-Leu-Arg-MCA fluorescence. AID 1906;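 active = inhibition above the mean of all tested compounds plus 3 SD, set per screening campaign, cut at about 17% in these data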;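 also: 0% = plate median of test compound wells and 100% = 1 µM Z-Phe-Ala-diazomethylketone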
PAFAH2 FP inh – PAFAH2 (human) inhibition; 340,000 tested, 0.99% active; inhibition, % at 3.39 µM; AID 492956; Q99487; recombinant PAFAH2, FP-rhodamine activity probe, fluorescence polarization;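 active = inhibition above the mean over all tested compounds plus 3 SD, cut at about 30% in these data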;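 also: inhibitors block probe labeling of enzyme so polarization drops; 0% = enzyme with DMSO and 100% = wells lacking PAFAH2 protein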
PAFAH1B2 inh – inhibitors of human PAFAH1B2. AID 492953. P68402. inhibition, % at 3.39 µM. recombinant PAFAH1B2, FP-rhodamine activity probe, fluorescence polarization. 340,000 tested, 1.2% active;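 active = inhibition above the mean of all tested compounds plus 3 SD, cut at about 24% in these data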;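 also: 0% = enzyme with DMSO and 100% = wells lacking PAFAH1B2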
Target sequence (P68402 whole entry, looked up): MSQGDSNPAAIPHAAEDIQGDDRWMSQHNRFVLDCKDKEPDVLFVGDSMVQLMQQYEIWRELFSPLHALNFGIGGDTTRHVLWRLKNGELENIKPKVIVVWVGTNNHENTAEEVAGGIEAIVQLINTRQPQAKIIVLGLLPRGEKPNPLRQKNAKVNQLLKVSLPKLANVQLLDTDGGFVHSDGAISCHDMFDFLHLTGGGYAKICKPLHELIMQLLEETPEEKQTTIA
PAFAH1B3 inh – blocks human PAF acetylhydrolase 1B catalytic subunit 3. Q15102. recombinant PAFAH1B3, FP-rhodamine probe, fluorescence polarization. inhibition, % at 3.39 µM. 340,000 tested, 0.28% active. AID 492972;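 active = inhibition above the screen-wide average of all tested compounds plus 3 SD, cut at about 25% in these data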;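 also: 0% = enzyme with DMSO only and 100% = wells lacking PAFAH1B3 protein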
Target sequence (Q15102 whole entry, looked up): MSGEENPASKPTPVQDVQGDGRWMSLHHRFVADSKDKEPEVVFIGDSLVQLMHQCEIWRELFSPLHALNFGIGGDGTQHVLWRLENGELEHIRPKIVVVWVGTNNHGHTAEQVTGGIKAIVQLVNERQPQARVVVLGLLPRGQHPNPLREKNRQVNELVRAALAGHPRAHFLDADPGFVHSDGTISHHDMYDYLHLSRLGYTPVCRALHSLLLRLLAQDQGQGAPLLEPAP
Numbers without * were called inactive.

What do the screens show for `COc1ccc2nc(C)cc(SCC(=O)N/N=C/c3ccc(O)c(O)c3)c2c1`?
PP5 inh: 2.1; pPAFAH inh: 28.9*; Fh CTSL1 inh: 3.3; PAFAH2 FP inh: 19.4; PAFAH1B2 inh: 1.8; PAFAH1B3 inh: 11.4

Results for COc1ccc(Cl)cc1NS(=O)(=O)c1cccc(C(=O)NCC(c2ccco2)N(C)C)c1 (configuration not stated) ?
PP5 inh: 1.3; pPAFAH inh: 2.7; Fh CTSL1 inh: -3.3; PAFAH2 FP inh: 2.0; PAFAH1B2 inh: 5.4; PAFAH1B3 inh: 5.8

How did CS(=O)(=O)c1ccccc1C(=O)NC1CCCc2ccccc21 (configuration not stated) do in these assays?
PP5 inh: -3.1; pPAFAH inh: 3.9; Fh CTSL1 inh: 20.7*; PAFAH2 FP inh: -1.6; PAFAH1B2 inh: 6.4; PAFAH1B3 inh: 12.5

How did COC(=O)c1ccc(CS(=O)(=O)c2ccc(F)cc2)o1 do in these assays?
PP5 inh: -1.2; pPAFAH inh: 8.7; Fh CTSL1 inh: -3.1; PAFAH2 FP inh: 10.4; PAFAH1B2 inh: -1.0; PAFAH1B3 inh: 7.9

How did Cc1cc(Cl)ccc1C(=O)C1CCCN(C(=O)c2ccsc2)C1 (configuration not stated) do in these assays?
PP5 inh: 2.1; pPAFAH inh: 4.9; Fh CTSL1 inh: 2.1; PAFAH2 FP inh: 1.0; PAFAH1B2 inh: 4.5; PAFAH1B3 inh: 7.0

How did O=C(CC(C(=O)O)c1cccc(Br)c1)c1ccc(Cl)cc1 (configuration not stated) do in these assays?
PP5 inh: 0.5; pPAFAH inh: 2.9; Fh CTSL1 inh: -1.7; PAFAH2 FP inh: 6.3; PAFAH1B2 inh: 4.6; PAFAH1B3 inh: 3.4

What do the screens show for `COc1c(C)cccc1C(=O)NCc1ccc2c(c1)OCO2`?
PP5 inh: 1.6; pPAFAH inh: 1.8; Fh CTSL1 inh: 2.3; PAFAH2 FP inh: -5.8; PAFAH1B2 inh: 6.4; PAFAH1B3 inh: 5.3

What do the screens show for `N#C/C(=C\c1ccc(-c2cccc([N+](=O)[O-])c2)o1)c1nnc(N2CCOCC2)n1-c1ccccc1`?
PP5 inh: 2.5; pPAFAH inh: 4.9; Fh CTSL1 inh: 3.0

Results for O=C(O)c1ccc2c(c1)C(=O)N(Cc1ccco1)C2=O ?
PP5 inh: 3.0; pPAFAH inh: -3.3; Fh CTSL1 inh: 1.2; PAFAH2 FP inh: 3.6; PAFAH1B2 inh: -1.9; PAFAH1B3 inh: 5.7

Results for CCc1cc(-c2n[nH]c(C)c2Oc2ccc(C(C)C)cc2)c(O)cc1O ?
PP5 inh: 8.3; pPAFAH inh: 31.0*; Fh CTSL1 inh: 4.2; PAFAH2 FP inh: 7.1; PAFAH1B2 inh: 5.5; PAFAH1B3 inh: 13.4

What do the screens show for `CC1=NN(C(C#N)c2ccccc2)C(c2ccccc2)C1` (configuration not stated)?
PP5 inh: -0.6; pPAFAH inh: 5.1; Fh CTSL1 inh: 18.5*

How did COc1ccc(C)cc1NC(=O)CSc1nnc(-c2cc(C)[nH]n2)n1N do in these assays?
PP5 inh: 1.2; pPAFAH inh: 5.3; Fh CTSL1 inh: -1.8; PAFAH2 FP inh: -1.3; PAFAH1B2 inh: -3.2; PAFAH1B3 inh: 1.3

Results for Cc1cc(-c2nnc(SCC(=O)Nc3nc(-c4ccccc4)cs3)o2)no1 ?
PP5 inh: 0.3; pPAFAH inh: 30.0*; Fh CTSL1 inh: 0.8; PAFAH2 FP inh: -10.4; PAFAH1B2 inh: -3.0; PAFAH1B3 inh: -0.4

Results for O=C(CCC(=O)N1CCN(S(=O)(=O)c2ccc(Cl)cc2)CC1)NC1CCCc2ccccc21 (configuration not stated) ?
PP5 inh: -0.1; pPAFAH inh: 2.5; Fh CTSL1 inh: 1.4; PAFAH2 FP inh: 2.6; PAFAH1B2 inh: 25.9*; PAFAH1B3 inh: -1.5

Results for COC(=O)c1cc(OC)cc(O)c1C(=O)c1c(O)cc(C)cc1O ?
PP5 inh: 1.5; pPAFAH inh: 9.0; Fh CTSL1 inh: 52.0*; PAFAH2 FP inh: 1.6; PAFAH1B2 inh: 3.0; PAFAH1B3 inh: 2.0

What do the screens show for `CC(C)CC(NC(=O)c1ccc(Cl)cc1)C(=O)OCC(=O)c1ccc2c(c1)NC(=O)CO2` (configuration not stated)?
PP5 inh: 2.3; pPAFAH inh: -2.0; Fh CTSL1 inh: 24.6*; PAFAH2 FP inh: -2.5; PAFAH1B2 inh: 0.4; PAFAH1B3 inh: -6.2

Results for COc1ccc(CCN(C)C(=O)c2ccc(S(=O)(=O)Nc3ccccc3C)cc2)cc1OC ?
PP5 inh: 0.3; pPAFAH inh: 25.3*; Fh CTSL1 inh: -1.6

What do the screens show for `COCCCn1c(C23CC4CC(CC(C4)C2)C3)n[nH]c1=S`?
PP5 inh: 2.9; pPAFAH inh: -7.6; Fh CTSL1 inh: 5.5; PAFAH2 FP inh: -3.2; PAFAH1B2 inh: 7.0; PAFAH1B3 inh: 6.2
